Bioassay records: PubChem BioAssay, National Center for Advancing Translational Sciences (NCATS)
HT1080NT lethal: kills 2HG-producing HT-1080-NT fibrosarcoma cells. HT-1080-NT fibrosarcoma viability, CellTiter-Glo ATP luminescence, 48 h. Potency, µM (doses to about 46.1 µM), usual class: cytotoxic. hit rate 1.6% among 360,000. AID 686970;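 further: NT is the 2HG producing partner of a matched IDH1 knockdown line; nearly all actives have a fitted effect of over 55% in size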
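HT-1080-NT fibrosarcoma cells (2HG-overproducing), 750 cells/well in RPMI with 5% FBS, dosed after 2 h and incubated 48 h at 37C. CellTiter-Glo luminescence normalized to DMSO and no-cell wells; concentration-response curves fitted and classed.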
TDP1 cell noCPT: qHTS for Inhibitors of human tyrosyl-DNA phosphodiesterase 1 (TDP1): qHTS in cells in absence of CPT; AID 686978, 2013; Potency, µM (series often up to 46.2 µM), actives largely listed as inhibitors; DT40 Tdp1-/- hTDP1 cells, no CPT, ATP luminescence, 48 h; hit rate 15% among 420,000; further: nearly all actives have a fitted effect of over 55% in size
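Chicken DT40 Tdp1-/- cells stably complemented with human TDP1 were seeded at 400 cells/well with DMSO in place of 20 nM camptothecin. After compound pinning, cells grew at least 48 hr at 37 °C; viability read by CellTiter-Glo luminescence.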
IL-1B inflam inh: inhibitors of inflammasome signaling (IL-1 beta secretion); THP-1 LPS/ATP IL-1B secretion, AlphaLISA, 16 h; hits give low values; activity change, % at 57.5 µM; hit rate 4.7% among 360,000; in the data active means activity change below about -50%; inconclusive means mostly about -30% to -49%
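Secreted IL-1B measured by AlphaLISA bead assay after 16 h compound exposure of THP-1 cells; compounds (final up to 57.5 uM) added 1 h before LPS (250 ng/mL) and ATP (1.25 mM) stimulation; lower signal means less secretion.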
ALOX12 inh: ALOX12 (human) lipoxygenase inhibition; Potency, µM (series often up to 108 µM), hits mostly inhibitors; P18054; purified 12hLO, xylenol orange hydroperoxide absorbance; hit rate 1.1% among 580,000
Target sequence (P18054 whole entry, looked up): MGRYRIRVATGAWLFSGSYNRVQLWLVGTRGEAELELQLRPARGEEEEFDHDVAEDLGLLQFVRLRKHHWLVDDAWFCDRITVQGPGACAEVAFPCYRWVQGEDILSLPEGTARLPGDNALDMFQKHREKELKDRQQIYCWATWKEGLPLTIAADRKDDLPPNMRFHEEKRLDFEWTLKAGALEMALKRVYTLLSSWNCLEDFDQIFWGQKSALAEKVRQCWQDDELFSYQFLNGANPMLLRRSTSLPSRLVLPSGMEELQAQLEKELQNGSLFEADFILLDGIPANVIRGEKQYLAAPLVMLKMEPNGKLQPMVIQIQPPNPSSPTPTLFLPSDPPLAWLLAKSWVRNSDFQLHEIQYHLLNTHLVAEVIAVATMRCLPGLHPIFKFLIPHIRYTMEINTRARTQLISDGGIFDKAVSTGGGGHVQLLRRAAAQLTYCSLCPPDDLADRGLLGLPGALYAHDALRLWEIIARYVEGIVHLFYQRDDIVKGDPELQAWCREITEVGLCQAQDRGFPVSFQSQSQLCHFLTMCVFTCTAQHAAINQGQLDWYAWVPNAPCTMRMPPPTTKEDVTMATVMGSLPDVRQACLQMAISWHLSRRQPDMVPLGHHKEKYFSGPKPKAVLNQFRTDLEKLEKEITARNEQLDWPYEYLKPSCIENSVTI
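Hydroperoxide product was detected by ferrous iron/xylenol orange as the 573 to 405 nm absorbance ratio. Arachidonic acid at 40 uM (final) was turned over for 30 min at room temperature by 150 nM human 12hLO, pH 7.0 Hepes buffer, after 15 min compound preincubation.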
TDP1 cell CPT: growth inhibition of DT40 Tdp1-/-;hTDP1 cells with camptothecin (screen for TDP1 inhibitors). chicken DT40 Tdp1-/-;hTDP1 cells + 20 nM CPT, ATP luminescence, 48 h. hit rate 12% among 420,000. Potency, µM (series often up to 46.2 µM), hits mostly inhibitors; further: nearly all actives have a fitted effect of over 55% in size
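Chicken DT40 Tdp1-/- cells complemented with human TDP1, 400 cells/well, exposed to compounds plus 20 nM camptothecin for at least 48 h at 37 C; viability read as ATP content by CellTiter-Glo luminescence.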
HT1080 IDH1KD tx: kills HT-1080 cells with IDH1 knockdown | Potency, µM (series often up to 46.1 µM), hits mostly cytotoxic | HT-1080 IDH1 knockdown viability, ATP luminescence, 48 h | hit rate 2% among 360,000
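Viability of IDH1-knockdown HT-1080 fibrosarcoma cells was assessed by CellTiter-Glo after 48 h at 37 °C with titrated compound; concentration-effect curves were classified by fit quality and response size.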
Large screens that a line does not name were inactive. The entries come from a sample that favours hits as a whole. Unless noted, the call rests on the fitted dose curve; in most records, active means well fitted curve in the direction sought with a large enough effect; inconclusive means small, poorly fitted or top-dose-only effect, or another doubt; inactive means no such curve, though single readings can be large; an effect the other way counts as inactive or inconclusive.

Cc1ccc(C(=O)Nc2ccc3ncccc3c2)cc1	TDP1 cell noCPT inconclusive, IL-1B inflam inh inconclusive
CCNC(=O)C1CCN(S(=O)(=O)c2ccc(F)cc2)CC1	TDP1 cell noCPT 18.4µM, TDP1 cell CPT inconclusive
CC(C)CNc1nc2c(c(=O)[nH]c(=O)n2C)n1C(C)C	none (no result: HT1080NT lethal, TDP1 cell noCPT, IL-1B inflam inh, TDP1 cell CPT, HT1080 IDH1KD tx)
CC(=O)N1CCN(c2ccc(NC(=O)COc3ccc(Cl)cc3Cl)cc2)CC1	TDP1 cell noCPT 18.4µM, IL-1B inflam inh inconclusive, ALOX12 inh inconclusive, TDP1 cell CPT 23.1µM
CCCN1CNc2c(c(=O)[nH]c(=S)n2CCc2cc(Cl)cc(Cl)c2)C1	HT1080NT lethal inconclusive, TDP1 cell noCPT 4µM, TDP1 cell CPT 5.6µM, HT1080 IDH1KD tx inconclusive (no result: IL-1B inflam inh, ALOX12 inh)
COc1ccc(OC)c(-c2csc(NC(=O)CSCC(=O)Nc3cc(C)on3)n2)c1	none
O=C(NC(=S)N(CCCCO)C1CCCCC1)c1sc2ccccc2c1Cl	HT1080NT lethal inconclusive, TDP1 cell noCPT 16µM, ALOX12 inh inconclusive, TDP1 cell CPT 16µM, HT1080 IDH1KD tx inconclusive
Cc1ccc2cc(C)c(SCC(=O)Nc3ccc(S(=O)(=O)N4CCCC4)cc3)nc2c1	TDP1 cell noCPT inconclusive, TDP1 cell CPT inconclusive
CC(C)(C)CN1C(N)=NC[C@@H]1Cc1ccccc1	none
COC(=O)c1cc2cc(NS(=O)(=O)c3ccc(C)cc3)ccc2s1	TDP1 cell CPT inconclusive
CCCN1CCN(CCCNC(=O)c2ccc3nc(N4CCC(C)CC4)sc3c2)CC1	TDP1 cell noCPT inconclusive
Cc1ccc(Cc2cnc(N3C(=N)SC(C)C3=O)s2)cc1 (stereo unspecified)	TDP1 cell noCPT inconclusive, TDP1 cell CPT inconclusive
NC(=O)c1ccc(N2CCN(Cc3cnc(-c4ccco4)nc3)CC2)nc1	none (no result: HT1080NT lethal, TDP1 cell noCPT, IL-1B inflam inh, TDP1 cell CPT, HT1080 IDH1KD tx)
Cc1ccc(S(=O)(=O)c2c(C)c(C)c(C)[nH]c2=O)cc1	none
O=C(NC(=S)Nc1ccc(Cl)cn1)C12CC3CC(CC(C3)C1)C2	TDP1 cell noCPT inconclusive, ALOX12 inh inconclusive, TDP1 cell CPT inconclusive
CNc1nc(OC)nc(N(C#N)CN2C(=O)c3ccccc3S2(=O)=O)n1	TDP1 cell noCPT 16.4µM, IL-1B inflam inh -82.2, TDP1 cell CPT 14.6µM, HT1080 IDH1KD tx inconclusive
CCOc1ccc2nc(NC(=O)CSc3ccc(Cl)cc3)sc2c1	TDP1 cell noCPT inconclusive, TDP1 cell CPT inconclusive
CC1=CC(C)C2COC(c3ccc[n+](C)c3)C1C2C (stereo unspecified)	TDP1 cell noCPT 8.2µM, ALOX12 inh inconclusive, TDP1 cell CPT 8.2µM
COC(=O)CC(NC(=O)C12CC3CC(CC(C3)C1)C2)C(=O)OC (stereo unspecified)	none (no result: HT1080NT lethal, TDP1 cell noCPT, IL-1B inflam inh, TDP1 cell CPT, HT1080 IDH1KD tx)
Cc1nnc(N/N=C/c2cc(C)n(-c3ccc(F)cc3)c2C)n1N	HT1080NT lethal 23.1µM, TDP1 cell noCPT 16.4µM, TDP1 cell CPT 13µM, HT1080 IDH1KD tx inconclusive
N#Cc1nc(COc2ccc(-c3ccccc3)cc2)oc1NCCCN1CCOCC1	HT1080NT lethal inconclusive, TDP1 cell noCPT 23µM, IL-1B inflam inh inconclusive, TDP1 cell CPT 23µM, HT1080 IDH1KD tx inconclusive
CCCC(C(=O)NC1CCCC1)N(Cc1ccc(F)cc1)C(=O)c1snc(C(N)=O)c1N (stereo unspecified)	none
O=C(Nc1ccc(NC(=O)c2cccs2)cc1)c1ccc2c(c1)OCCO2	none
Cc1ccc(CN2CCSc3ccc(C(=O)N4CCOCC4)cc32)cc1	TDP1 cell CPT inconclusive (no result: ALOX12 inh)
O=C1c2ccccc2-c2cc([N+](=O)[O-])c([N+](=O)[O-])cc21	TDP1 cell noCPT 0.5µM, TDP1 cell CPT 0.4µM (no result: HT1080NT lethal, IL-1B inflam inh, ALOX12 inh, HT1080 IDH1KD tx)
O=C(NC(=S)NC1C2CC3CC(C2)CC1C3)C12CC3CC(CC(C3)C1)C2 (stereo unspecified)	TDP1 cell noCPT 15µM, ALOX12 inh inconclusive, TDP1 cell CPT inconclusive
CN(C)c1ccc(NC(=O)Nc2ccc3c(c2)nnn3C)cc1	none
O=C(c1ccco1)N1CCN(c2ncnc3c2oc2ccccc23)CC1	TDP1 cell noCPT 13µM, TDP1 cell CPT 21µM
CC(CCC(C)C(C)(C)C)[C@@H]1CC[C@H]2C3C[C@H](OS(O)(=S)=S)[C@H]4C[C@H](OS(O)(=S)=S)[C@@H](OS(O)(=S)=S)C[C@]4(C)[C@H]3CC[C@]12C (stereo partly specified) (tested in a mixture with another compound)	HT1080NT lethal 9.2µM, TDP1 cell noCPT inconclusive, IL-1B inflam inh -75.8, TDP1 cell CPT inconclusive, HT1080 IDH1KD tx inconclusive (no result: ALOX12 inh)
CC(=O)Nc1ccc(SC[C@H](Cc2ccccc2)N2CC[C@@H](N)CCC2=O)cc1	TDP1 cell noCPT 0.13µM (no result: HT1080NT lethal, IL-1B inflam inh, ALOX12 inh, HT1080 IDH1KD tx)
Fc1cccc(CN(C2=NCCN2)c2c(Cl)cccc2Cl)c1	HT1080NT lethal inconclusive, TDP1 cell noCPT 21µM, TDP1 cell CPT inconclusive
Clc1ccc(CN2CCC(c3ccccc3)CC2)cc1	TDP1 cell noCPT inconclusive, TDP1 cell CPT inconclusive
COC(=O)c1cc(Nc2cc(C)c3ccc(O)cc3n2)cc(C(=O)OC)c1	IL-1B inflam inh -65, TDP1 cell CPT inconclusive
CCOc1ccc(CNC(=O)CN2N=C(c3ccccc3)CCC2=O)cc1OC	none (no result: HT1080NT lethal, IL-1B inflam inh, HT1080 IDH1KD tx)
O=C(Nc1cccc(S(=O)(=O)N2CCCCC2)c1)c1cccs1	TDP1 cell noCPT inconclusive
Cc1cc2cc3c(cc2nc1SCC(=O)Nc1ccccc1)CCC3	TDP1 cell noCPT 12.6µM, TDP1 cell CPT 14.6µM
